Laboratory results reported in PubChem BioAssay AID1159580 (chemical genetic matrix, 2015).
Screen size: about 5,500 compounds; about 2,000 (36%) were called active. Inconclusive results (about 18%) are left out. No stated cut-off is given here; in the data, active means normalized growth mostly below about 0.91 (no sharp cut-off); inconclusive means no clear call, values can overlap the other calls; inactive means mostly above about 0.92. The list shows a part of the results.

Experiment: chemical genetic growth profiling, strain panel (AID 1159580);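 further: tested at 20 µM; growth read once vehicle control cultures reached saturation at 30 °C; 1 = growth at the plate median or of vehicle wells; lower values mean less growth of the strain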
Settings: growth OD

Measured: normalized growth

N#Cc1c(Cl)cccc1Cl
inactive: S. cerevisiae deletion strains, locus YJR075W, strain HOC1, hits give low values 1.02 | S. cerevisiae deletion strains, locus YKL009W, strain mrt4, hits give low values 1.02 | S. cerevisiae deletion strains, locus YKL068W, hits give low values 1.01 | S. cerevisiae deletion strains, locus YKL085W, strain MDH1 (second series), hits give low values 1.01 | S. cerevisiae deletion strains, locus YKL085W, strain MDH1, hits give low values 1.01 | S. cerevisiae deletion strains, locus YKL160W, strain elf1, hits give low values 0.981 | S. cerevisiae deletion strains, locus YKL190W, strain CNB1, hits give low values 1.02 | S. cerevisiae deletion strains, locus YKR001C, strain vps1, hits give low values 1.01 | S. cerevisiae deletion strains, locus YKR026C, strain gcn3, hits give low values 0.982 | S. cerevisiae deletion strains, locus YKR091W, strain srl3, hits give low values 0.978 | S. cerevisiae deletion strains, locus YLL001W, strain dnm1, hits give low values 0.988 | S. cerevisiae deletion strains, locus YLL026W, hits give low values 0.975 | S. cerevisiae deletion strains, locus YLL041C, strain sdh2, hits give low values 0.977 | S. cerevisiae deletion strains, locus YLR027C, strain aat2, hits give low values 0.959 | S. cerevisiae deletion strains, locus YLR039C, strain RIC1, hits give low values 1.01 | S. cerevisiae deletion strains, locus YLR058C, strain SHM2, hits give low values 1.02 | S. cerevisiae deletion strains, locus YLR102C, strain apc9, hits give low values 1.01 | S. cerevisiae deletion strains, locus YLR113W, strain HOG1, hits give low values 0.987 | S. cerevisiae deletion strains, locus YLR221C, strain rsa3, hits give low values 0.971 | S. cerevisiae deletion strains, locus YLR258W, strain gsy2, hits give low values 0.991 | S. cerevisiae deletion strains, locus YLR262C, strain YPT6 (second series), hits give low values 0.999 | S. cerevisiae deletion strains, locus YLR262C, strain YPT6, hits give low values 1.05 | S. cerevisiae deletion strains, locus YLR268W, strain sec22, hits give low values 0.999 | S. cerevisiae deletion strains, locus YLR320W, strain mms22, hits give low values 0.988 | S. cerevisiae deletion strains, locus YLR330W, strain CHS5, hits give low values 1.01 | S. cerevisiae deletion strains, locus YLR342W, strain FKS1 (second series), hits give low values 1.04 | S. cerevisiae deletion strains, locus YLR342W, strain FKS1, hits give low values 0.978 | S. cerevisiae deletion strains, locus YLR357W, strain rsc2, hits give low values 0.978 | S. cerevisiae deletion strains, locus YLR370C, strain arc18, hits give low values 0.965 | S. cerevisiae deletion strains, locus YLR371W, strain rom2, hits give low values 1.01 | S. cerevisiae deletion strains, locus YLR384C, strain iki3, hits give low values 0.975 | S. cerevisiae deletion strains, locus YLR418C, strain cdc73, hits give low values 1.01 | S. cerevisiae deletion strains, locus YML016C, strain PPZ1, hits give low values 1.01 | S. cerevisiae deletion strains, locus YML032C, strain rad52, hits give low values 1.02 | S. cerevisiae deletion strains, locus YML120C, strain ndi1, hits give low values 0.988 | S. cerevisiae deletion strains, locus YML124C, strain tub3, hits give low values 1.01 | S. cerevisiae deletion strains, locus YMR058W, strain fet3, hits give low values 0.968 | S. cerevisiae deletion strains, locus YMR078C, strain ctf18, hits give low values 1.02 | S. cerevisiae deletion strains, locus YMR125W, strain sto1, hits give low values 0.974 | S. cerevisiae deletion strains, locus YMR129W, hits give low values 1.01 | S. cerevisiae deletion strains, locus YMR205C, strain PFK2, hits give low values 1.01 | S. cerevisiae deletion strains, locus YMR223W, strain ubp8, hits give low values 1.01 | S. cerevisiae deletion strains, locus YMR231W, strain pep5, hits give low values 0.982 | S. cerevisiae deletion strains, locus YMR263W, strain SAP30, hits give low values 1.02 | S. cerevisiae deletion strains, locus YMR307W, strain GAS1, hits give low values 1.01 | S. cerevisiae deletion strains, locus YNL067W, strain RPL9B, hits give low values 1.01 | S. cerevisiae deletion strains, locus YNL071W, strain lat1, hits give low values 0.985 | S. cerevisiae deletion strains, locus YNL128W, strain TEP1, hits give low values 1.01 | S. cerevisiae deletion strains, locus YNL153C, strain GIM3, hits give low values 1.01 | S. cerevisiae deletion strains, locus YNL183C, strain NPR1, hits give low values 0.902 | S. cerevisiae deletion strains, locus YNL209W, strain ssb2, hits give low values 0.995 | S. cerevisiae deletion strains, locus YNL233W, strain BNI4, hits give low values 1.02 | S. cerevisiae deletion strains, locus YNL248C, strain rpa49, hits give low values 0.971 | S. cerevisiae deletion strains, locus YNL250W, strain rad50, hits give low values 1.02 | S. cerevisiae deletion strains, locus YNL271C, strain bni1, hits give low values 1.02 | S. cerevisiae deletion strains, locus YNL298W, strain CLA4, hits give low values 1.02 | S. cerevisiae deletion strains, locus YNL307C, strain MCK1, hits give low values 1.01 | S. cerevisiae deletion strains, locus YNL322C, strain KRE1 (second series), hits give low values 0.978 | S. cerevisiae deletion strains, locus YNL322C, strain KRE1, hits give low values 1.01 | S. cerevisiae deletion strains, locus YNR049C, strain mso1, hits give low values 0.958 | S. cerevisiae deletion strains, locus YNR052C, strain pop2, hits give low values 1.02 | S. cerevisiae deletion strains, locus YOL006C, strain TOP1, hits give low values 1.04 | S. cerevisiae deletion strains, locus YOL012C, strain htz1 1.37 | S. cerevisiae deletion strains, locus YOL147C, strain pex11, hits give low values 1.01 | S. cerevisiae deletion strains, locus YOR001W, strain rrp6, hits give low values 0.993 | S. cerevisiae deletion strains, locus YOR061W, strain CKA2, hits give low values 1.01 | S. cerevisiae deletion strains, locus YOR069W, strain VPS5, hits give low values 1 | S. cerevisiae deletion strains, locus YOR070C, strain gyp1, hits give low values 0.991 | S. cerevisiae deletion strains, locus YOR080W, strain dia2, hits give low values 0.963 | S. cerevisiae deletion strains, locus YOR083W, strain WHI5, hits give low values 0.974 | S. cerevisiae deletion strains, locus YOR106W, strain vam3, hits give low values 0.974 | S. cerevisiae deletion strains, locus YOR136W, strain idh2, hits give low values 1.01 | S. cerevisiae deletion strains, locus YOR144C, strain elg1, hits give low values 1.01 | S. cerevisiae deletion strains, locus YOR184W, strain ser1, hits give low values 1.03 | S. cerevisiae deletion strains, locus YOR231W, strain MKK1, hits give low values 0.966 | S. cerevisiae deletion strains, locus YOR265W, strain rbl2, hits give low values 0.966 | S. cerevisiae deletion strains, locus YOR270C, strain vph1, hits give low values 1.01 | S. cerevisiae deletion strains, locus YOR290C, strain snf2, hits give low values 0.985 | S. cerevisiae deletion strains, locus YOR316C, strain cot1, hits give low values 1.01 | S. cerevisiae deletion strains, locus YPL051W, strain arl3, hits give low values 0.995 | S. cerevisiae deletion strains, locus YPL055C, strain LGE1, hits give low values 1.05 | S. cerevisiae deletion strains, locus YPL078C, strain atp4, hits give low values 0.984 | S. cerevisiae deletion strains, locus YPL106C, strain sse1, hits give low values 0.975 | S. cerevisiae deletion strains, locus YPL240C, strain hsp82, hits give low values 0.979 | S. cerevisiae deletion strains, locus YPL241C, strain CIN2, hits give low values 1.01 | S. cerevisiae deletion strains, locus YPL256C, strain CLN2, hits give low values 0.968 | S. cerevisiae deletion strains, locus YPR119W, strain clb2, hits give low values 1.01 | S. cerevisiae deletion strains, locus YPR141C, strain kar3, hits give low values 1.02 | S. cerevisiae deletion strains, locus YPR163C, strain tif3, hits give low values 1.02 | S. cerevisiae deletion strains, locus YPR167C, strain met16, hits give low values 1.02 | S. cerevisiae deletion strains, strain wtn01, hits give low values 1.02 | S. cerevisiae strains, strain wild type, hits give low values 1.01
